The text below walks through data of PubChem BioAssay.

Structures are written as SMILES. “And” between values parts separate entries of the source, which are not always exact repeats. Equal values may be shown once. For part of these data: Entries with a potency or affinity are not part of this list. The source made the active and inactive calls.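 Rule for the calls, unless noted: active = thallium flux through the channel raised or lowered by more than 3 SD from vehicle-only wells, actives on both sides; inactive = the rest.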

Experiment [1] can be described thus: growth inhibition, single agents and combos, ICB984, cell-based, cisplatin or BGB combos, synergistic combos for chromothripsis tumors (AID 1671451; call rule not given here;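 note: cells exposed for 96 hours before readout; 0% = vehicle DMSO and 100% = killing by high DMSO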). As to conditions: ICB984 medulloblastoma cells, drug combinations, stronger effect = higher value.
Experiment [2] is described as follows: compounds altering circadian rhythm period length – cell-based, LOPAC library, luminescence reporter (AID 2774; call rule not given here;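 note: values are relative to mean of DMSO wells on each plate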). The settings on record: circadian reporter cells, at 7 µM, actives lie on both sides.
The test system of experiment [3] is Hepatitis C virus NS3 helicase. Nature of the experiment: blockers of NS3h binding to ssDNA – biochemical, fluorescence polarization, LOPAC1280 library, primary screen (AID 687035; in the data active = inhibition above about 37%). As to conditions: Purified HCV NS3 helicase, Cy5-dT15 ssDNA binding fluorescence polarization; stronger effect = higher value; concentration not given here. A general note: Polarisation of emitted light reports the rotation of a fluorescent probe.

A short description of experiment [4]: P. berghei load reduction in hepatocytes – cell-based, HepG2, luciferase luminescence, HepG2 viability, primary screen (AID 624349; in the data active = parasite load remaining mostly below about 12%, no sharp cut-off; inactive = mostly above about 10%;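 note: 100% = mean of DMSO negative control wells on the same plate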). The settings on record: P. berghei liver stage in HepG2, luciferase luminescence, concentration not given here; parasite load remaining: stronger effect = lower value; viability: measured here: HepG2 viability without parasites.
Experiment [5] in a line: blockers of polyQ-driven CASP3 activation – cell-based (AID 1583). The settings on record: polyglutamine-induced caspase-3 activation, cell assay; stronger effect = higher value;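 tested at 10 µM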.
The nature of experiment [6]: yeast 75Q aggregation reduction – 75Q-TubU reporter (AID 1593). As to conditions: Yeast 75Q polyglutamine aggregation reporter.
Experiment [7] in a line: restoration of touch response, mutant HTT neurons – whole organism, C. elegans mechanosensory neurons, N-terminal huntingtin (AID 1599). As to conditions: C. elegans polyQ-huntingtin mechanosensory neurons, stronger effect = higher value.
Experiment [8] can be described thus: blockers of cytochrome c efflux from mitochondria – biochemical, purified mitochondria (AID 1603).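 Note: mouse liver mitochondria challenged with calcium chloride; signal normalized to the plate average as 100%.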 The settings on record: stronger effect = lower value.
Experiment [9] in a line: polyglutamine aggregate formation blockers (AID 1604). The settings on record: polyglutamine-induced protein aggregation inhibition assay; stronger effect = higher value; tested at 2.5 µM.
Experiment [10] in a line: glutamate transport activators, MN-1 cells, MN-1 cell line (AID 1612).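 Note: tested at 1 µM final; 0% = mean of DMSO vehicle wells on each plate; positive means more glutamate uptake than control and negative means less.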 The settings on record: MN-1 motor neuron cells, stronger effect = higher value.
The nature of experiment [11]: 75Q-TubH aggregate inhibition, S. cerevisiae, yeast (AID 1616). The settings on record: S. cerevisiae 75Q-TubH polyglutamine aggregation suppression; stronger effect = higher value.
Experiment [12] concerns Hepatitis C virus NS3 helicase. Nature of the experiment: blockers of NS3h binding to DNA – biochemical, fluorescence polarization, NIH Clinical Collection, primary screen (AID 743270; call rule not given here). As to conditions: NS3 helicase binding to Cy5-dT15 DNA, stronger effect = higher value, concentration not given here.
For experiment [13], the target named is Single-stranded DNA-binding protein (Escherichia coli (strain K12)) (UniProt P0AGE0). Nature of the experiment: SSB-ssDNA binding inhibitors – biochemical, fluorescence polarization, NIH Clinical Collection, counter-screen for HCV NS3 helicase inhibitor project (AID 743271; in the data active = inhibition above about 28%). The settings on record: E. coli SSB-DNA binding, stronger effect = higher value, concentration not given here.

The nature of experiment [14]: compounds distorting NS3 helicase fluorescence signal – biochemical, NIH Clinical Collection, artefact control for HCV NS3 helicase inhibitor project (AID 743272; call rule not given here;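 note: HCV NS3 helicase with a Cy5 labelled single stranded DNA probe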). As to conditions: fluorescence interference counterscreen, HCV NS3 helicase assay; stronger effect = lower value. A general note: The purpose of a counterscreen is to sort out artefacts and off-target activity.
For another experiment, the system named is F380Y. Briefly: BK channel mutant inhibitors and activators – cell-based, U2OS BacMam, thallium flux, beta subunits, selectivity assay, profiling panel (AID 1259406).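 Note: initial slope of Thallos dye fluorescence rise after thallium is added; log ratio against the mean of 0.3% DMSO vehicle wells on the same plate.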 The settings on record: U2OS BacMam BK variants, at 30 µM.
The next experiment deals with F380Y/beta2Delta. The description is as above. The settings on record: U2OS BacMam BK variants, at 30 µM.
Experiment [15] deals with Calcium-activated potassium channel subunit alpha-1 (Homo sapiens) + Leucine-rich repeat-containing protein 26 (Homo sapiens) (UniProt Q12791+Q2I0M4). The description is as above. As to conditions: U2OS BacMam BK variants, F380Y/Slo1WT/gamma1, at 30 µM.
Chain of Calcium-activated potassium channel subunit alpha-1 (Homo sapiens) + Leucine-rich repeat-containing protein 26 (Homo sapiens) (Q2I0M4 whole entry, looked up, one chain of several): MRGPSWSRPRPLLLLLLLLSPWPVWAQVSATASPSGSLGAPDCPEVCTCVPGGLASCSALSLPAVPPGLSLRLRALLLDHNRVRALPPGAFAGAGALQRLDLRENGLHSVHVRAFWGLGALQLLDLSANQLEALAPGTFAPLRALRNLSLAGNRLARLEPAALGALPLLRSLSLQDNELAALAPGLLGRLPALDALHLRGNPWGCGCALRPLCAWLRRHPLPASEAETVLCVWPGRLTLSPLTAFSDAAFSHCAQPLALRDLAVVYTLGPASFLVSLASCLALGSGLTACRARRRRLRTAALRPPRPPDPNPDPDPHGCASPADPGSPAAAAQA
The test system of a further experiment is R275C. The experiment is described as above. As to conditions: U2OS BacMam BK variants, at 30 µM.
The test system of a further experiment is R275C/beta1. Described as above. The settings on record: U2OS BacMam BK variants, at 30 µM.
A further experiment deals with R275C/beta2Delta. Described as above. As to conditions: U2OS BacMam BK variants, at 30 µM.

Consider `CN1C[C@@H]2C[C@H]1CN2c1cc2c(cc1F)c(=O)c(C(=O)O)cn2C1CC1`, for which the inhibition was -24.2% in [1] (BGB IC20 combo, at 0.005 µM); -26.9% in [1] (BGB IC40 combo, at 0.005 µM); -20.5% in [1] (BGB IC40 combo, at 0.05 µM); -31.1% (inactive) in experiment [1] (at 0.5 µM); -23.9% in experiment [1] (cisplatin combo, at 0.05 µM); -25.9% in [1] (cisplatin combo, at 0.5 µM). Further, the inhibition in experiment [1] (cisplatin combo, at 5 µM) is -68.4%; in [1] (measured here: 5 uM single agent, at 5 µM) it was -23.8%.
Consider `CN(C)CCCO[C@@H]1[C@H]2OC(C)(C)O[C@H]2O[C@@H]1C(O)CO` (some centres undefined), for which the period change in experiment [2] is -0.08 h (inactive). The inhibition in experiment [3] was -4% (inactive).
In the same order, the values of `CCCn1cnc2c1c(=O)n(CCCCC(C)=O)c(=O)n2C` are 0.185 h (inactive) and 1% (inactive).
On to `O=C(CCCN1CCC(O)(c2cccc(C(F)(F)F)c2)CC1)c1ccc(F)cc1`, for which the period change in experiment [2] is 0.235 h (inactive). Moreover, in experiment [4], the parasite load remaining is 27% (inactive) and the viability came out at 66%. For the same compound, the inhibition in experiment [3] was -3% (inactive).
Consider `Cc1c(C)c2c(c(C)c1O)CC[C@@](C)(CCC[C@H](C)CCC[C@H](C)CCCC(C)C)O2`, for which, in [4], the parasite load remaining is 72.9% (inactive) and the viability is 100%.
Take `Cc1ccc(O)cc1`: the inhibition in experiment [5] turned out to be 26.8%. The same compound yielded a score in [6] of 0.73. In [7], this compound came in with a rescue above control of -1.33. Besides, the cytochrome c release ratio in experiment [8] was determined as 0.32. This compound also showed an inhibition of aggregation in [9] of 83.3%. Also, the glutamate uptake change in [10] was 1.82%. This compound showed an aggregation suppression score in experiment [11] of 1.04. Moreover, in experiment [4], the parasite load remaining is 125% (inactive) and 76.1% (inactive); the viability was 68.3% and 96.4%.
`NC1=NCC2c3ccccc3Cc3ccccc3N12` (centres undefined): the inhibition in [3] was -2% (inactive).
For the compound `CCc1cccc(N(C)C(N)=Nc2cccc3ccccc23)c1`, the period change in experiment [2] was -0.08 h (inactive). Also, in experiment [3], the inhibition was 1% (inactive).
For `CN1CCN(C2Cc3ccccc3Sc3ccc(Cl)cc32)CC1` (centres undefined), in that order: 0.285 h (inactive) and -1% (inactive).
For the compound `O=C(O)CCC(=O)OC[C@@H](NC(=O)C(Cl)Cl)[C@H](O)c1ccc([N+](=O)[O-])cc1`, the inhibition in experiment [5] was 29.9%. Further, the score in [6] was determined as 1.53. In addition, in experiment [7], the rescue above control was -1.33. Besides, the cytochrome c release ratio in experiment [8] is 0.7. Also, in experiment [9], the inhibition of aggregation stood at 74.7%. In addition, in [10], the glutamate uptake change was determined as 7.22%. The compound further showed an aggregation suppression score in [11] of 1.43. Moreover, in [4], the parasite load remaining was 75.9% (inactive) and 67.1% (inactive); the viability was 75.5% and 91.9%.
As to `CC(=O)N(CC(O)CN(C(C)=O)c1c(I)c(C(=O)NCC(O)CO)c(I)c(C(=O)NCC(O)CO)c1I)c1c(I)c(C(=O)NCC(O)CO)c(I)c(C(=O)NCC(O)CO)c1I` (centres undefined), in experiment [4], the parasite load remaining is 80.7% (inactive) and the viability was 90.6%.
Turning to `CN/C(=C\[N+](=O)[O-])NCCSCc1ccc(CN(C)C)o1`, the inhibition is 6.1% in [5], -3% (inactive) in experiment [3], 0.45% (inactive) in [12] and 6.39% (inactive) in experiment [13]. In experiment [6], this compound displayed a score of 1.61. The same compound yielded a rescue above control in experiment [7] of -10.5. In addition, the cytochrome c release ratio in experiment [8] is 0.8. Also, the inhibition of aggregation in experiment [9] was found to be 71.9%. The glutamate uptake change in [10] is -10.5%. In [11], the aggregation suppression score worked out at 1.66. In addition, the period change in experiment [2] is 0.16 h (inactive). Further, in [14], the fluorescence ratio is 0.89 (inactive). Besides, the log fold change Tl+ flux in the experiment on F380Y is -0.0669 (inactive); with F380Y/beta2Delta it was 0.0319 (inactive); in [15], -0.0244 (inactive); with R275C, 0.017 (inactive); in the experiment on R275C/beta1, 0.0242 (inactive); in the experiment on R275C/beta2Delta, -0.00414 (inactive).
Take `CC(C)NCC(O)COc1cccc2[nH]ccc12` (centres undefined): the inhibition in experiment [5] was -39.9%; in experiment [3], -5% (inactive); in experiment [12] it was -5.91% (inactive); in experiment [13], 2.57% (inactive). Further, the score in experiment [6] is 1.28. This compound also yielded a rescue above control in experiment [7] of 3.36. Further, in experiment [8], the cytochrome c release ratio was 0.95. Further, in experiment [9], the inhibition of aggregation is 83.3%. For the same compound, the glutamate uptake change in experiment [10] was 11.9%. For the same compound, the aggregation suppression score in experiment [11] was 1.28. For the same compound, in [2], the period change is 0.015 h (inactive). Further, the fluorescence ratio in experiment [14] was 0.9 (inactive). Moreover, the log fold change Tl+ flux in the experiment on F380Y was -0.0071 (inactive); in the experiment with F380Y/beta2Delta, 0.0139 (inactive); in [15], 0.0267 (inactive); with R275C it was 0.00949 (inactive); in the experiment with R275C/beta1, 0.00683 (inactive); in the experiment on R275C/beta2Delta it was -0.0133 (inactive).
Take `CN1CCN(C2=Nc3cc(Cl)ccc3Nc3ccccc32)CC1`: the inhibition is -23.8% in experiment [5], -3% (inactive) in experiment [3], -2.27% (inactive) in [12] and -3.53% (inactive) in experiment [13]. The score in experiment [6] amounted to 1.19. Also, in experiment [8], the cytochrome c release ratio was 1.52. Besides, the inhibition of aggregation in experiment [9] was determined as 65.4%. The glutamate uptake change in [10] is -8.51%. The same compound gave an aggregation suppression score in [11] of 1.14. For the same compound, in experiment [2], the period change was 0.13 h (inactive). In experiment [14], the fluorescence ratio is 1.01 (inactive). Moreover, the log fold change Tl+ flux in the experiment with F380Y was 0.296 (active); in the experiment with F380Y/beta2Delta, 0.389 (active); in experiment [15], 0.0716 (inactive); with R275C, 0.0716 (inactive); with R275C/beta1, 0.156 (active); in the experiment with R275C/beta2Delta, 0.106 (active).
In the case of `CC(C(=O)O)c1cccc(C(=O)c2ccccc2)c1` (centres undefined), the inhibition in [5] was -50.9%; in experiment [3], -5% (inactive); in experiment [12], -1.36% (inactive); in [13], 1.05% (inactive). The compound further showed a score in experiment [6] of 1.03. In experiment [7], this compound displayed a rescue above control of 17.1. In addition, in experiment [8], the cytochrome c release ratio was 1.12. Also, the inhibition of aggregation in experiment [9] is 74.7%. Besides, the glutamate uptake change in [10] is -7.92%. Also, the aggregation suppression score in experiment [11] amounted to 0.564. The period change in [2] was -0.125 h (inactive). The fluorescence ratio in experiment [14] was 0.96 (inactive). In addition, the log fold change Tl+ flux in the experiment on F380Y was 0.0438 (inactive); in the experiment on F380Y/beta2Delta, 0.023 (inactive); in [15], 0.0363 (inactive); in the experiment with R275C it was -0.00546 (inactive); with R275C/beta1, -0.000822 (inactive); in the experiment with R275C/beta2Delta, -0.0306 (inactive).

Broadly, the inhibition is the drop in the measured response relative to a control, in per cent. A word on the viability: it is a per cent measure of how many cells are alive, often set against a control.
